Source: PubChem BioAssay
An excerpt weighted towards active compounds, which were near 3% of everything screened.
Mtb FBA inh – Mtb fructose-bisphosphate aldolase inhibition. hit rate 2.3% among 360,000. inhibition, % at 1 µM. AID 588726. purified M. tuberculosis FBA, fluorescence read-out. P9WQA3; in the data active means inhibition above about 27%;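 further: 0% = vehicle and 100% = reference inhibitor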
Target sequence (P9WQA3 whole entry, looked up): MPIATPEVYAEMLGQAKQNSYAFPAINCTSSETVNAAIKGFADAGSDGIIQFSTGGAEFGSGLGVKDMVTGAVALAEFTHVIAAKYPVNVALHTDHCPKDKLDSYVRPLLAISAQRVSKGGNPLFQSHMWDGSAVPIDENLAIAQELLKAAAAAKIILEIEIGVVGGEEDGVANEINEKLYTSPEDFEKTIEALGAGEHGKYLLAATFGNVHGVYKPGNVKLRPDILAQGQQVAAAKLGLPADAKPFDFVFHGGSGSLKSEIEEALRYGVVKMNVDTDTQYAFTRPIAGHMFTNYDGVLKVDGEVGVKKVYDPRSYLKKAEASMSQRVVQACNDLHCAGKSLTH
BH1578 lux ind – quorum light induction in luxS cqsA deficient V. cholerae; activation, % at 18.7 µM; hit rate 0.16% among 350,000; V. cholerae BH1578 lux reporter, luminescence, 6 h; AID 588436; in the data active means activation mostly above about 9.7%, no sharp cut-off
GDH-TPI counter – inhibits GDH-TPI coupling enzymes, artifact for Mtb FBA screen | GDH-TPI coupled enzyme counterscreen, NADH absorbance | inhibition, % at 4.8 µM | hit rate 1.2% among 360,000 | AID 588335; in the data active means inhibition above about 30%;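 further: 0% = DMSO wells and 100% = wells lacking the enzyme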
Mtb BioA inh – inhibitors of Mycobacterium tuberculosis BioA enzyme; purified M. tuberculosis BioA enzyme, plate reader; hit rate 0.096% among 360,000; inhibition, % at 9.99 µM; AID 602481; in the data active means inhibition above about 40%
The depositor's hits bear a star; i = inactive; . = no result given; + = active, no number.

SMILES	Mtb FBA inh	BH1578 lux ind	GDH-TPI counter	Mtb BioA inh
COC(=O)c1c(-c2ccc(S(C)(=O)=O)cc2)sc2cc(OC)ccc12	189.9*	-0.8	12.9	1.2
Cc1ccc(S(=O)(=O)N2CC[C@@H]3[C@@H](CO)Nc4ccc(C#Cc5ccccc5F)cc4[C@@H]32)cc1	.	.	.	-1.3
Cn1cnc(S(=O)(=O)N[C@H]2C=C[C@@H](CC(=O)N3CCN(c4ccccc4)CC3)O[C@H]2CO)c1	.	.	.	-0.1
c1coc(-c2nc3nc4ccccc4nc3n2CC2CCCO2)c1 (configuration not stated)	+	i	22.5	.
CO[C@@H]1CN(C)C(=O)c2ccc(NC(=O)C3CCCC3)cc2OC[C@H](C)N(CCC(F)(F)F)C[C@H]1C	.	.	.	0.5
Cc1ccc(S(=O)(=O)N(C)C[C@@H]2OCCCC[C@@H](C)Oc3ccc(NC(=O)NC4CCCCC4)cc3C(=O)N([C@@H](C)CO)C[C@@H]2C)cc1	.	.	.	-0.7
CCCCCn1c(-c2ccco2)nc2nc3ccccc3nc21	+	.	6.4	-0.7
COc1cc(/C=C(/C#N)C(=O)NCc2ccccc2)cc(OC)c1OC	-0.9	i	50.0*	0.1
Cc1sc2nc(C)n(/N=C/c3ccc(O)cc3)c(=O)c2c1C	-2.9	-0.7	40.2*	-1.6
O=C1C(Cl)=C(NC(=O)c2ccccc2)C(=O)C(Cl)=C1NC(=O)c1ccccc1	5.4	i	34.0*	-3.1
COC(=O)[C@H]1[C@H](CO)[C@H]2Cn3c(ccc(C4=CCCC4)c3=O)[C@H]2N1C(=O)C1CCC1	.	.	.	-0.5
COc1ccc(-c2c(C#Cc3ccsc3)c3cc(-c4ccc5[nH]ccc5c4)ccc3n2C)cc1	18.5	-1.1	47.1*	-2.3
Brc1ccc(-c2cn3ccccc3n2)cc1	11.4	-0.4	11.1	-2.6
Nc1ccc(-c2nc3ncccc3o2)cc1	+	0.3	42.7*	-1.1
C=CCOc1ccc(/C=C2\SC(N3CCCCC3)=NC2=O)cc1	1.0	-0.4	38.2*	-0.7
CCC(NC(=O)COc1cc2c(c3oc(=O)c(C)c(C)c13)CCC(C)(C)O2)C(=O)O (configuration not stated)	+	1.2	7.1	-1.5
O=C(O)c1cccc(Cn2c(Cl)c(/C=N/NC(=O)c3ccco3)sc2=O)c1	-1.7	0.9	46.5*	0.8
COc1cccc(NC(=O)N2C[C@@H](O)COC[C@@H]3O[C@@H](CC(=O)NCCCN4CCOCC4)CC[C@H]32)c1	.	.	.	-1.4
CCOCCCn1c(=N)c(S(=O)(=O)c2ccc(C)cc2)cc2c(=O)n3cc(C)ccc3nc21	7.9	-0.4	3.0	.
COC(=O)Cn1cc(/C=N/NC(=O)c2ccc(C#N)cc2F)c2ccccc21	-1.0	0.9	38.4*	0.6
COc1ccc(OC)c(/C=C2\SC(N3CCCCC3)=NC2=O)c1	1.4	0.0	18.4	1.8
O=C(N/N=C/c1ccc[nH]1)c1ccc(Cl)cc1	-1.2	1.1	39.0*	-0.5
COc1ccc(/C=C/C(=O)N2CCN(c3ccccn3)CC2)cc1OC	-3.0	i	38.6*	-0.5
CCCCNC(=O)CCc1c(C)nc2c(c(C)nn2-c2ccccc2)c1C	24.8	-1.2	3.6	-1.4
COc1ccc(-c2ccc(-c3noc(-c4cccs4)n3)c(OC)n2)cc1	16.3	-0.3	22.9	.
SMILES	Mtb FBA inh	BH1578 lux ind	GDH-TPI counter	Mtb BioA inh
O=C(NN=Cc1ccccc1Cl)c1ccccc1	0.3	i	0.9	0.5
O=C([C@@H]1[C@@H](CO)[C@@H]2Cn3c(ccc(-c4cccnc4)c3=O)[C@H]1N2Cc1ccncc1)N1CCOCC1	.	.	.	-0.5
O=C1NC(=O)C(=CC=Cc2ccccc2)S1	-1.9	-4.8	37.7*	-1.7
CCOC(=O)c1nn(-c2ccc(C)cc2)cc1O	7.8	+	8.5	0.5
COCC(=O)Nc1ccc2c(c1)[C@@H]1C[C@H](CC(=O)NCc3ccc(-c4ccccc4)cc3)O[C@@H](CO)[C@@H]1O2	.	.	.	-1.7
Cc1ccc(/C=C2\SC(N3CCCCC3)=NC2=O)cc1	1.8	0.7	31.6*	0.0
C[C@H](CO)N1C[C@H](C)[C@H](CN(C)S(C)(=O)=O)Oc2c(NS(=O)(=O)c3ccc(F)cc3)cccc2C1=O	.	.	.	-2.0
Cc1ccc2nc(-c3ccc(NC(=O)COC(=O)c4ccco4)cc3)sc2c1	10.5	-0.4	20.6	.
COc1cc(OC)c(OC)cc1/C=C1\SC(N2CCCCC2)=NC1=O	-2.4	-0.4	16.7	0.2
Cc1nc2oc(C(=O)c3ccc(Br)cc3)c(N)c2c2c1COC(C)(C)C2	4.3	-0.3	12.7	-0.1
CSc1ccc(C(=O)c2[nH]c(=O)[nH]c2C)cc1	-4.6	-0.7	32.4*	-0.1
CC(=O)Cc1nsc(NC(=O)c2oc(-c3ccccc3Cl)cc2C)n1	5.5	-0.9	56.2*	-1.0
CCC(=O)N/N=C/c1ccc(-c2ccc([N+](=O)[O-])cc2)o1	-5.7	-0.3	23.3	0.5
COc1cccc2[nH]c3c(=O)n(CCN(C)C)cnc3c12	116.9*	-0.4	22.5	-0.5
NC(=O)N\N=C/C=C/C=C/c1ccc(F)cc1	-5.1	0.0	52.9*	0.9
